The source of these data is PubChem BioAssay (NCATS).

As a reminder, the viability is a read-out of living cells in per cent, often relative to untreated cells.

Structures are written as SMILES. Inconclusive results are not listed. Active and inactive are the calls of the source. Calls come from the whole dose curve; as a rule, active = well fitted curve in the direction sought with a large enough effect; inconclusive = small, poorly fitted or top-dose-only effect, or another doubt; inactive = no such curve, though single readings can be large; an effect the other way counts as inactive or inconclusive.

Assay [1] can be described thus: Quantitative High-Throughput drug screen in 47 multiple myeloma cell lines against the NCATS MIPE library collection: H1112_PLB cell viability assay (AID 1918967; note: nearly all actives have a fitted effect of over 30% in size; note: potency is the fitted concentration of half-maximal effect). In a few lines:
(§1)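 We plated 500 myeloma cells per well, pinned in MIPE 4.0 compounds, and incubated for 48 hours at 37C. ATP was then quantified with CellTiter-Glo, with DMSO and media-only wells defining 100% and 0%.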

A short description of assay [2]: Quantitative High-Throughput drug screen in 47 multiple myeloma cell lines against the NCATS MIPE library collection: KMS27_JCRB cell viability assay (AID 1918970). Note: nearly all actives have a fitted effect of over 30% in size. Note: potency is the fitted concentration of half-maximal effect. In a few lines: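 Luminescent ATP read-out (CellTiter-Glo, 5 min at room temperature) after 48 h compound exposure of 500 KMS27_JCRB cells per well; DMSO wells define full viability and media-only wells zero.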

Assay [3] is described as follows: Quantitative High-Throughput drug screen in 47 multiple myeloma cell lines against the NCATS MIPE library collection: KMS20_JCRB cell viability assay (AID 1918973). Note: nearly all actives have a fitted effect of over 45% in size. Note: potency is the fitted concentration of half-maximal effect. In a few lines: as §1
A short description of assay [4]: Quantitative High-Throughput drug screen in 47 multiple myeloma cell lines against the NCATS MIPE library collection: KMS21BM_JCRB cell viability assay (AID 1918974). Note: potency is the fitted concentration of half-maximal effect. The settings on record: ATP luminescence, 48 h; viability: at 45.8 µM (top of the series) unless noted. In a few lines: as §1
The nature of assay [5]: Quantitative High-Throughput drug screen in 47 multiple myeloma cell lines against the NCATS MIPE library collection: KMS26_JCRB cell viability assay (AID 1918975). Note: nearly all actives have a fitted effect of over 45% in size. Note: potency is the fitted concentration of half-maximal effect. In a few lines:
(§2)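 Inhibition of cell viability is measured here. Each line was plated at 500 cells per well, treated with MIPE 4.0 drugs, kept 48 hours at 37C, then assayed for ATP content by CellTiter-Glo luminescence.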

A short description of assay [6]: Quantitative High-Throughput drug screen in 47 multiple myeloma cell lines against the NCATS MIPE library collection: NCIH929_DSMZ cell viability assay (AID 1918978). Note: nearly all actives have a fitted effect of over 35% in size. Note: potency is the fitted concentration of half-maximal effect. In a few lines: (§3)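 500 cells/well per myeloma line exposed to pinned MIPE 4.0 compounds for 48 h at 37 °C, 5% CO2. Viability read as ATP by CellTiter-Glo luminescence, normalised to DMSO-only (100%) and media-only (0%) wells.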

Assay [7] in a line: Quantitative High-Throughput drug screen in 47 multiple myeloma cell lines against the NCATS MIPE library collection: OCIMY1_PLB cell viability assay (AID 1918979). Note: nearly all actives have a fitted effect of over 35% in size. Note: potency is the fitted concentration of half-maximal effect. In a few lines:
as §3

Assay [8] can be described thus: Quantitative High-Throughput drug screen in 47 multiple myeloma cell lines against the NCATS MIPE library collection: MM1S_ATCC cell viability assay (AID 1918980). Note: nearly all actives have a fitted effect of over 45% in size. Note: potency is the fitted concentration of half-maximal effect. In a few lines:
as §3

The nature of assay [9]: Quantitative High-Throughput drug screen in 47 multiple myeloma cell lines against the NCATS MIPE library collection: LP1_DSMZ cell viability assay (AID 1918982). Note: nearly all actives have a fitted effect of over 35% in size. Note: potency is the fitted concentration of half-maximal effect. In a few lines:
as §3

Assay [10] is described as follows: Quantitative High-Throughput drug screen in 47 multiple myeloma cell lines against the NCATS MIPE library collection: KMS28PE_JCRB cell viability assay (AID 1918983). Note: nearly all actives have a fitted effect of over 35% in size. Note: potency is the fitted concentration of half-maximal effect. In a few lines:
as §3

Assay [11] can be described thus: Quantitative High-Throughput drug screen in 47 multiple myeloma cell lines against the NCATS MIPE library collection: OCIMY7_PLB cell viability assay (AID 1918987). Note: potency is the fitted concentration of half-maximal effect; nearly all actives have a fitted effect of over 65% in size. In a few lines:
as §3

Assay [12] in a line: Quantitative High-Throughput drug screen in 47 multiple myeloma cell lines against the NCATS MIPE library collection: OCIMY5_PLB cell viability assay (AID 1918988). Note: nearly all actives have a fitted effect of over 65% in size. Note: potency is the fitted concentration of half-maximal effect. In a few lines: as §3
Assay [13] is described as follows: Quantitative High-Throughput drug screen in 47 multiple myeloma cell lines against the NCATS MIPE library collection: KMS12PE_JCRB cell viability assay (AID 1918972). Note: nearly all actives have a fitted effect of over 30% in size. Note: potency is the fitted concentration of half-maximal effect. In a few lines:
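Myeloma cell lines, 500 cells per well, exposed to MIPE 4.0 library compounds for 48 h at 37C, 5% CO2. Viability from ATP by CellTiter-Glo luminescence; normalised to DMSO (100%) and media-only (0%) wells.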

The nature of assay [14]: Quantitative High-Throughput drug screen in 47 multiple myeloma cell lines against the NCATS MIPE library collection: MMM1_PLB cell viability assay (AID 1918976). In a few lines: as §3
A short description of assay [15]: Quantitative High-Throughput drug screen in 47 multiple myeloma cell lines against the NCATS MIPE library collection: MOLP8_DSMZ cell viability assay (AID 1918977). Note: nearly all actives have a fitted effect of over 45% in size. Note: potency is the fitted concentration of half-maximal effect. In a few lines:
as §3

Assay [16] can be described thus: Quantitative High-Throughput drug screen in 47 multiple myeloma cell lines against the NCATS MIPE library collection: MM1R_ATCC cell viability assay (AID 1918981). Note: nearly all actives have a fitted effect of over 35% in size. Note: potency is the fitted concentration of half-maximal effect. In a few lines: as §3
Assay [17] in a line: Quantitative High-Throughput drug screen in 47 multiple myeloma cell lines against the NCATS MIPE library collection: KMS12BM_JCRB cell viability assay (AID 1918971). Note: nearly all actives have a fitted effect of over 35% in size. In a few lines: as §2
Assay [18] is described as follows: Quantitative High-Throughput drug screen in 47 multiple myeloma cell lines against the NCATS MIPE library collection: L363_DSMZ cell viability assay (AID 1918984). Note: nearly all actives have a fitted effect of over 40% in size. Note: potency is the fitted concentration of half-maximal effect. In a few lines: as §3
Assay [19] can be described thus: Quantitative High-Throughput drug screen in 47 multiple myeloma cell lines against the NCATS MIPE library collection: KMS34_JCRB cell viability assay (AID 1918985). Note: nearly all actives have a fitted effect of over 40% in size. Note: potency is the fitted concentration of half-maximal effect. In a few lines: as §3
The nature of assay [20]: Quantitative High-Throughput drug screen in 47 multiple myeloma cell lines against the NCATS MIPE library collection: Karpas25_ECACC cell viability assay (AID 1918968; note: nearly all actives have a fitted effect of over 35% in size; note: potency is the fitted concentration of half-maximal effect). In a few lines: as §1

Regarding `O=C(NOC[C@H](O)CO)c1ccc(F)c(F)c1Nc1ccc(I)cc1F`, the Potency is 0.0148 µM (active) in assay [1]; 0.0105 µM (active) in [2]; 0.0662 µM (active) in assay [3]; 0.0296 µM (active) in assay [4]; 0.059 µM (active) in [6]; 16.6 µM (active) in [8]. In addition, the Potency in assay [10] was 2.96 µM (active); in assay [11], 0.0148 µM (active). The Potency entry in [5], in [7], in assay [9] and in assay [12] was “inactive” each time.
`COc1cccc2cc(-c3nc(C4CCC(C(=O)O)CC4)n4ncnc(N)c34)[nH]c12` (stereo not drawn): the Potency in [1] is 5.9 µM (active); in assay [13] it was 0.166 µM (active); in assay [4] it was 0.469 µM (active); in assay [5], 0.662 µM (active); in assay [14], 0.662 µM (active); in assay [15], 0.418 µM (active). Moreover, the Potency in assay [6] was 0.187 µM (active); in [7], 1.05 µM (active); in assay [8], 0.469 µM (active); in assay [16], 0.469 µM (active); in assay [11] it was 4.18 µM (active).
Regarding `COc1cc(Nc2ncc3c(n2)-c2ccc(Cl)cc2C(c2c(F)cccc2OC)=NC3)ccc1C(=O)O`, the Potency entry in [1], in assay [17], in assay [6], in assay [7], in [16] and in [9] was “inactive” in each case. Further, in [18], the Potency entry was “inactive”.
In the case of `CCc1ccc(CCOc2ccc(CC3SC(=O)NC3=O)cc2)nc1` (stereo not drawn), the Potency entry in assay [1], in assay [2], in [13], in assay [5], in assay [15] and in [6] was “inactive” throughout. The Potency entry in assay [7], in [16] and in assay [19] was “inactive” throughout. In addition, in assay [14], the Potency is 8.33 µM (active).
As to `O=S(=O)(N=Cc1c(O)ccc2ccccc12)c1cccs1`, the Potency is 16.6 µM (active) in assay [1]; 0.833 µM (active) in assay [3]; 16.6 µM (active) in [5]; 4.69 µM (active) in [6]; 0.0209 µM (active) in assay [8]. The Potency result in [17], in assay [7], in assay [16] and in assay [9] was “inactive” in each case.
`O=C(O)COCCN1CCN(C(c2ccccc2)c2ccc(Cl)cc2)CC1` (stereo not drawn): the Potency result in assay [1], in [17], in assay [13], in [15], in [7] and in assay [8] was “inactive” each time. The Potency entry in assay [16], in assay [19] and in assay [12] was “inactive” in each case. The Potency was 14.8 µM (active) in assay [14] and 0.296 µM (active) in assay [18].
As to `NC(=O)c1ccc(-c2nc(-c3ccc4c(c3)OCO4)c(-c3ccccn3)[nH]2)cc1`, the Potency entry in assay [1], in assay [2], in assay [13], in [3], in assay [15] and in assay [6] was “inactive” in each case. Besides, the Potency entry in assay [7] and in assay [8] was “inactive” in each case. The Potency in [16] was 7.43 µM (active); in assay [19], 2.64 µM (active); in assay [12] it was 9.35 µM (active).
On to `CCC(C)N(C)C(=O)c1cc2ccccc2c(-c2ccccc2Cl)n1` (stereo not drawn), for which the Potency result in assay [1], in assay [3], in [15], in [6], in [7] and in [16] was “inactive” each time. The Potency result in [9] was “inactive”. Also, the Potency was 16.6 µM (active) in assay [2] and 23.5 µM (active) in [8].
In the case of `Cc1cc(SCc2sc(-c3ccc(C(F)(F)F)cc3)nc2C)ccc1OCC(=O)O`, the Potency entry in [1], in assay [2], in assay [6], in assay [7], in [16] and in [9] was “inactive” in each case. For the same molecule, the Potency entry in assay [18] and in assay [19] was “inactive” in each case. For the same molecule, the Potency in assay [11] is 20.9 µM (active); in [12] it was 3.72 µM (active).
Regarding `CCCS(=O)(=O)Nc1ccc(F)c(C(=O)c2c[nH]c3ncc(-c4ccc(Cl)cc4)cc23)c1F`, the Potency in assay [1] is 9.35 µM (active); in [14] it was 26.4 µM (active); in assay [8], 7.43 µM (active); in [9] it was 16.6 µM (active); in assay [11], 5.9 µM (active). The Potency result in assay [2] and in assay [18] was “inactive” in each case.
In the case of `COc1ccc(CCN2CCN(CCCc3ccccc3)CC2)cc1OC`, the Potency result in assay [1], in assay [17], in assay [15], in assay [6], in assay [16] and in assay [10] was “inactive” throughout. The Potency in [4] was 3.32 µM (active).
With `NCCCC(N)(C(=O)O)C(F)F` (stereo not drawn), the Potency in [20] was 0.166 µM (active); in [6], 0.0526 µM (active); in assay [8], 0.105 µM (active); in [9], 1.48 µM (active); in assay [18], 5.9 µM (active). The Potency entry in assay [2], in [17], in assay [13], in [5], in assay [16] and in [10] was “inactive” throughout.
On to `c1ccc([C@H]2CN3CCSC3=N2)cc1`, for which the Potency entry in [20], in assay [2], in assay [17], in assay [4], in assay [5] and in [6] was “inactive” each time. For the same molecule, the Potency entry in [7], in [16], in assay [9], in assay [10], in assay [18] and in assay [19] was “inactive” in each case. Besides, the Potency entry in [12] was “inactive”.
As for `Cc1cc([C@@H](C)Nc2ccccc2C(=O)O)c2nc(N3CCOCC3)cc(=O)n2c1`, the Potency in assay [20] is 3.03 µM (active); in assay [2], 10.8 µM (active); in assay [5], 27 µM (active); in assay [7] it was 8.55 µM (active); in assay [8], 9.59 µM (active); in assay [16], 27 µM (active). Also, the Potency was 2.7 µM (active) in [19], 2.15 µM (active) in assay [11] and 38.2 µM (active) in assay [12]. In assay [4], the viability was 15.1% [at 92.2 µM] (active).
